The panel holds about 79,000 compounds, 15% with a hit somewhere; the sample as a whole holds those more often. A number with no mark means an inactive call. Activity calls are given as the source filed them. Rule as the data show it: active = growth inhibition above about 70%; inactive = the rest.
Assay: NCI Yeast Anticancer Drug Screen. Data for the mlh1 rad18 strain (AID 175)
Details: S. cerevisiae mlh1 rad18 strain growth inhibition; at 50.0 µM; stronger effect = higher value
In short: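 Compound-treated yeast growth, normalised to vehicle controls. Strain bears defined DNA repair mutations.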

**Q.** With `NC(=O)c1ccccn1` as the compound, how does the growth inhibition read?
**A.** Its growth inhibition is 28.4%.

**Q.** Which growth inhibition does the source give for `COc1cc(C=Nc2ccc(C(C)C)cc2)cc(OC)c1OC` here?
**A.** Its growth inhibition is 12.7%.

**Q.** With `CC(=O)OCC(=O)COC(C)=O` as the compound, how does the growth inhibition read?
**A.** Its growth inhibition is -8.55%.

**Q.** Which growth inhibition does the source give for `CCCCNc1ccc([N+](=O)[O-])cc1[N+](=O)[O-]` here?
**A.** Its growth inhibition is -0.6%.

**Q.** With `Nc1ncc(C(=O)O)c(N)n1` as the compound, how does the growth inhibition read?
**A.** Its growth inhibition is 33.6%.

**Q.** For `COC1=CC(=O)C=C(OC)C1=O`, which growth inhibition is on record?
**A.** The growth inhibition was -11.6%.

**Q.** Which growth inhibition does the source give for `C/C=C/[C@@]1(OC(=O)c2ccccc2)C[C@@H]2CCCC[C@@H]21` here?
**A.** The growth inhibition was 31.6%.

**Q.** For `CN(C)CCN(C(=Nc1ccccc1)N1CCCC1)c1ccccc1`, which growth inhibition is on record?
**A.** Its growth inhibition is 4.5%.

**Q.** Which growth inhibition does the source give for `CCOC(=O)C(C(=O)OCC)=C1c2ccccc2Oc2ccccc21` here?
**A.** Its growth inhibition is 46%.

**Q.** For `C=C(C)COCc1ccc(C(C)(C)CC(C)(C)C)cc1`, which growth inhibition is on record?
**A.** Its growth inhibition is 1.55%.

**Q.** For `O=[N+]([O-])c1ccc(N=NC(=S)NNc2ccccc2)cc1`, which growth inhibition is on record?
**A.** The growth inhibition was 23.5%.

**Q.** For `[O-]/[N+](=C\c1ccc(Cl)cc1)c1ccccc1`, which growth inhibition is on record?
**A.** The growth inhibition was -7%.

**Q.** With `Cc1ccc(/S(Cc2ccccc2)=N\S(=O)(=O)c2ccc(C)cc2)cc1` (stereo not given) as the compound, how does the growth inhibition read?
**A.** The growth inhibition was -33.1%.

**Q.** With `Cc1nc(N)c2c(ncn2C2OC(CO)C(O)C2O)n1` (stereo not given) as the compound, how does the growth inhibition read?
**A.** Its growth inhibition is 14.6%.

**Q.** For `O=C1c2c(-c3ccccc3)ccc(-c3ccccc3)c2C(=O)c2c(-c3ccccc3)ccc(-c3ccccc3)c21`, which growth inhibition is on record?
**A.** Its growth inhibition is -13.6%.

**Q.** For `COc1ccc(N2C(=O)C3c4[nH]c5ccc(OC)cc5c4C4CCC(C(C)(C)C)CC4C3C2=O)cc1` (stereo not given), which growth inhibition is on record?
**A.** Its growth inhibition is 20.5%.

**Q.** With `COCCC(N)C(=O)O` (stereo not given) as the compound, how does the growth inhibition read?
**A.** The growth inhibition was 2.65%.

**Q.** With `Cc1sc2c(c1C)C(=O)c1cccn1-2` as the compound, how does the growth inhibition read?
**A.** The growth inhibition was -1%.

**Q.** Which growth inhibition does the source give for `O=[N+]([O-])c1ccc(-c2ccccc2-c2ccccc2)cc1` here?
**A.** Its growth inhibition is -22.9%.

**Q.** With `OC1OCC(COc2ccc(Cl)cc2)OC1O` (stereo not given) as the compound, how does the growth inhibition read?
**A.** Its growth inhibition is 18.9%.

**Q.** Which growth inhibition does the source give for `CN1C=CC(=Cc2ccccc2)C=C1` here?
**A.** The growth inhibition was 1.4%.

**Q.** Which growth inhibition does the source give for `NC(=O)NNC(=O)c1nc[nH]c1[N+](=O)[O-]` here?
**A.** Its growth inhibition is -13.3%.

**Q.** With `c1cc2c(cc1CC1CO1)OCO2` (stereo not given) as the compound, how does the growth inhibition read?
**A.** The growth inhibition was 15%.

**Q.** With `CC(=O)NCC(C)(C)C` as the compound, how does the growth inhibition read?
**A.** The growth inhibition was -12.8%.

**Q.** With `CC(=O)NC(C)NC(C)=O` as the compound, how does the growth inhibition read?
**A.** The growth inhibition was -5.35%.

**Q.** Which growth inhibition does the source give for `CCC(C)(C)c1ccc(OCCCCNC(=O)c2ccc3ccccc3c2O)c(C(C)(C)CC)c1` here?
**A.** The growth inhibition was 3.15%.

**Q.** For `CCCCCCCCc1cc(CN2CCOCC2)c(O)c(CN2CCOCC2)c1`, which growth inhibition is on record?
**A.** The growth inhibition was 21.6%.

**Q.** Which growth inhibition does the source give for `O=C(CCCC(=O)N/N=C/c1ccc(I)cc1)N/N=C\c1ccc(I)cc1` here?
**A.** Its growth inhibition is 17.7%.

**Q.** Which growth inhibition does the source give for `N#CCCN(C1=NN(C(=O)CC(=O)Nc2cccc(Cl)c2)C(c2ccccc2)C1)c1ccccc1Cl` (stereo not given) here?
**A.** The growth inhibition was -30.9%.

**Q.** For `Cc1cccc(NC(=O)O/N=C(\Cl)C(C)C)c1`, which growth inhibition is on record?
**A.** The growth inhibition was -43.4%.

**Q.** With `CCCCCN(CCCCC)CC(O)c1cccc2c1cc(Br)c1ccccc12` (stereo not given) as the compound, how does the growth inhibition read?
**A.** The growth inhibition was 14.7%.

**Q.** Which growth inhibition does the source give for `O=C(O)c1cc(Cl)ccc1-c1ccc(Cl)cc1C(=O)Nc1ccc2c(c1)Cc1cc(Cl)cc(Cl)c1-2` here?
**A.** Its growth inhibition is 97.3% (active).

**Q.** Which growth inhibition does the source give for `Oc1ccc(NCc2ccccc2)cc1` here?
**A.** Its growth inhibition is 16.9%.

**Q.** Which growth inhibition does the source give for `CC(C)C1CCC(C)(C=O)C1` (stereo not given) here?
**A.** The growth inhibition was -26.9%.

**Q.** With `CC1=C(C(=O)Nc2ccc([N+](=O)[O-])cc2)C(c2cccc([N+](=O)[O-])c2)C(C(=O)Nc2ccc([N+](=O)[O-])cc2)=C(C)N1` as the compound, how does the growth inhibition read?
**A.** The growth inhibition was -15.1%.

**Q.** Which growth inhibition does the source give for `CC(=O)OCC(OC(C)=O)C1(O)CCC2C3CCC4=CC(=O)CCC4(C)C3CCC21C` (stereo not given) here?
**A.** The growth inhibition was 98.3% (active).

**Q.** For `CCN(CC)CCN1C(=O)C(=O)N(c2cccc3ccccc23)C1=O`, which growth inhibition is on record?
**A.** Its growth inhibition is -10.2%.

**Q.** For `COc1ccc(NC(=O)N2CC3CCN2CC3)cc1`, which growth inhibition is on record?
**A.** Its growth inhibition is -16.2%.

**Q.** For `O=c1[nH]c2nc[nH]c(=O)c2[nH]1`, which growth inhibition is on record?
**A.** Its growth inhibition is 6.05%.

**Q.** For `Oc1ccc(Cl)cc1C=Nc1cnc2ccccc2c1`, which growth inhibition is on record?
**A.** Its growth inhibition is 17.4%.
